Drawing on PubChem BioAssay (NCATS), this text covers outcome for 39 compounds.

The source made the active and inactive calls. The call rests on the fitted dose curve; in most records, active means well fitted curve in the direction sought with a large enough effect; inactive means no such curve, though single readings can be large or run the other way.

This assay in a line: qHTS for small molecule inhibitors of Yes1 kinase: Counter Assay (AID 686950).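 Further: no kinase present so only ADP-Glo detection of a fixed ADP amount is tested; luminescence from ADP-Glo reporting ADP in a fixed ATP and ADP mixture.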 To be noted: series mostly up to 76.9 µM. The essentials:
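ADP-Glo luminescence read after a 60 min room-temperature incubation of compound with an ATP/ADP mix (0.08 mM/0.02 mM) and no kinase, following a 20 min compound preincubation. Signal scaled between ATP+ADP (max) and 0.1 mM ATP-only (min) wells; Tris pH 7.5, Mg2+, DTT.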
As to `CCc1nn2ncccc2c1-c1ccnc(NC2CC2)n1`, the result was inactive. On to `Fc1ccc(-c2cc(-c3cn[nH]c3-c3ccccn3)ccn2)cc1`, for which the call was inactive. With `CC(C)(C)c1ccc(Oc2nccc(-c3c(-c4ccc(F)cc4)ncn3C3CCNCC3)n2)cc1`, the call was inactive.

As for `CNC(=O)c1sc(-n2cnc3cc(OC)c(OC)cc32)cc1OCc1ccccc1C(F)(F)F`, the compound was called inactive. For `Cc1nnc(-c2ccc(C)c(-c3ccc(C(=O)Nc4cccc(C#N)c4)cc3)c2)o1`, the result was inactive. `Fc1ccc(Oc2nccc(-c3c(-c4ccc(F)cc4)ncn3C3CCNCC3)n2)cc1`: the outcome was inactive. To `NS(=O)(=O)c1ccc(N=Nc2c(O)[nH]c3ccc(C(=O)NCCCn4ccnc4)cc23)cc1` belongs “inactive”. To `O=C(Nc1n[nH]c2cc(-c3ccccc3)ccc12)C1CC1` belongs “inactive”. The result for `Fc1ccc(-c2c(-c3ccncc3)nc3n2CCS3)cc1` reads “inactive”; that for `O=C(Nc1n[nH]c2nnc(-c3cccnc3)cc12)C1CC1`, “inactive”.

Turning to `Fc1cccc(COc2ccc(Nc3ncnc4cc(-c5ccc[nH]5)sc34)cc2Cl)c1`, the outcome was inactive. To `NS(=O)(=O)c1ccc(N=Nc2c(O)[nH]c3ccc(-c4cnco4)cc23)cc1` belongs “inactive”; to `Cc1cccc(Oc2nccc(-c3c(-c4ccc(F)cc4)ncn3C3CCNCC3)n2)c1C`, “inactive”; to `O=S(=O)(CCOCc1ccc(-c2ccc3ncnc(Nc4ccc(OCc5cccc(F)c5)c(Cl)c4)c3c2)o1)c1ccccc1`, “inactive”. Regarding `COc1cc(Nc2nccc(-c3cnn4ncccc34)n2)cc(OC)c1`, the result was inactive.

Regarding `FC(F)(F)c1cccc(-c2nn3ncccc3c2-c2ccnc(Nc3ccc4c(c3)OCCO4)n2)c1`, the result was inactive. The result for `CS(=O)(=O)CCNCc1nc(-c2ccc3ncnc(Nc4ccc(OCc5cccc(C(F)(F)F)c5)cc4)c3c2)cs1` reads “inactive”; that for `Fc1ccc(-c2ncn(C3CCNCC3)c2-c2ccnc(Oc3cccc(F)c3)n2)cc1`, “inactive”.

For the compound `Cc1ccc(C(=O)NC2CCC2)cc1-c1ccc(C(=O)NCC2CC2)cc1`, the call was inactive. Consider `COc1ccc2ncn(-c3cc(OC(C)c4ccccc4C(F)(F)F)c(C(N)=O)s3)c2c1` (centres undefined), for which the compound was classed as inactive. The result for `CC(=Nc1ccc(S(N)(=O)=O)cc1)c1c(O)[nH]c2ccccc12` reads “inactive”; that for `COc1cccc(Nc2nccc(-c3cnn4ncccc34)n2)c1`, “inactive”. As for `Fc1ccc(-c2nn3ccccc3c2-c2ccncc2)cc1`, the call was inactive. To `COc1cc2ncn(-c3cc(OCCc4ccccc4)c(C(N)=O)s3)c2cc1OC` belongs “inactive”; to `Fc1ccc(-c2ncn(CCCN3CCOCC3)c2-c2ccncc2)cc1`, “inactive”. On to `O=C(Nc1n[nH]c2nc(-c3ccco3)c(Br)cc12)C1CC1`, for which the outcome was inactive. To `c1ccc(Nc2ncc(-c3ccccc3)o2)cc1` belongs “inactive”; to `Nc1nc(-c2cccc(Cl)c2)c(-c2ccc3ncccc3n2)s1`, “inactive”. The result for `O=C(Nc1n[nH]c2cc(-c3ccc(F)cc3)ccc12)C1CC1` reads “inactive”; that for `O=C1NC(=O)C(c2ccccc2)=C1Nc1ccccc1`, “inactive”. Take `COc1ccccc1C1=C(Nc2ccccc2)C(=O)NC1=O`: the compound was called inactive. To `OCCCNc1nccc(-c2c(-c3ccc(F)cc3)nn3cc(C(F)(F)F)ccc23)n1` belongs “inactive”; to `Cc1ccc2[nH]c(O)c(N=Nc3ccc(S(N)(=O)=O)cc3)c2c1`, “inactive”; to `Fc1ccc(-c2ncn(C3CCNCC3)c2-c2ccnc(Oc3ccc(Cl)cc3)n2)cc1`, “inactive”.

Take `CC1=C(C(=O)Nc2ccc3[nH]ncc3c2)C(c2ccc(F)cc2)NC(=O)N1` (centres undefined): the compound was called inactive.

On to `O=C1NC(=O)C(c2ccccc2Cl)=C1Nc1cccc(O)c1`, for which the compound was classed as inactive. For `O=S(=O)(CCNCc1ccc(-c2ccc3ncnc(Nc4ccc(OCc5cccc(F)c5)c(Cl)c4)c3c2)o1)c1ccccc1`, the compound was classed as inactive. To `CS(=O)(=O)CCNCc1nc(-c2ccc3ncnc(Nc4ccc(F)c(Cl)c4)c3c2)cs1` belongs “inactive”.

On to `Fc1cccc(COc2ccc(Nc3ncnc4sc(-c5cccs5)cc34)cc2Cl)c1`, for which the compound was called inactive.
